Results reported in publication PMC10954555.

Columns and labels:
Assay in all cases: other; cross-linking mass spectrometry; other
[1] = target: DNA topoisomerase 2-beta (UniProt Q02880)
[2] = target: Scaffold attachment factor B1 (UniProt Q15424)
[3] = target: Transcription initiation factor TFIID subunit 12 (UniProt Q16514)
[4] = target: Transcription initiation factor TFIID subunit 9B (UniProt Q9HBM6)
Chain of Transcription initiation factor TFIID subunit 9B (Q9HBM6 whole entry): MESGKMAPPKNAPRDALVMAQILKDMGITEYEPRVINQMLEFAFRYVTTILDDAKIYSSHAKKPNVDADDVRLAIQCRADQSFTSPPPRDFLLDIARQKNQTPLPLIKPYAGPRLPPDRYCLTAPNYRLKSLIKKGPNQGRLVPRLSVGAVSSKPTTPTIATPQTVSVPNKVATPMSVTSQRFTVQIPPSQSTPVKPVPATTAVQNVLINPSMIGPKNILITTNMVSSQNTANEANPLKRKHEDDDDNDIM

Chain of Scaffold attachment factor B2, Q14151 (Q14151 whole entry): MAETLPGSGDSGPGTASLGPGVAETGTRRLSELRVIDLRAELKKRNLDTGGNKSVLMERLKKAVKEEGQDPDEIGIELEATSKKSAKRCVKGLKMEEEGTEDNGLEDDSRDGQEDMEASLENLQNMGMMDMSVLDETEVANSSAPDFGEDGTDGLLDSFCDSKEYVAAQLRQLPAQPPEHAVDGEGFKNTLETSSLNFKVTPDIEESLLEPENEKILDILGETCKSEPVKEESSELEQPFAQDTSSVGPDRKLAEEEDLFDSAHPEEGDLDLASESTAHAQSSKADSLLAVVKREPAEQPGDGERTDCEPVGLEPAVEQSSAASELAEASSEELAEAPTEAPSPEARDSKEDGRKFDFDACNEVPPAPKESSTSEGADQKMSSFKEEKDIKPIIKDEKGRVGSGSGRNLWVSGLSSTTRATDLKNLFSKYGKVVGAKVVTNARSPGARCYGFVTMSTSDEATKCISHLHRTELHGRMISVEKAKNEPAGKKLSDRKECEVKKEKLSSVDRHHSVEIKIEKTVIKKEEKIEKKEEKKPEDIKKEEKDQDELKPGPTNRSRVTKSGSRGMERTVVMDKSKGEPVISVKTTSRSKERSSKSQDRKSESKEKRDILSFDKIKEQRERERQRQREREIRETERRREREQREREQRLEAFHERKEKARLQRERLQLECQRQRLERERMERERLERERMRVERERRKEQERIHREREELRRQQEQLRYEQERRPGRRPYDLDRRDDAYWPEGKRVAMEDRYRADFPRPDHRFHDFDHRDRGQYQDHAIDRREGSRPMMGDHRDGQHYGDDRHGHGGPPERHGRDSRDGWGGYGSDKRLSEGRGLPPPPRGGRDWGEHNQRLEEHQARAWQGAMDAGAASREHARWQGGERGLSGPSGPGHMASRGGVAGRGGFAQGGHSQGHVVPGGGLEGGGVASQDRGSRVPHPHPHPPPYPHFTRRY
Chain of Transcription initiation factor TFIID subunit 12 (Q16514 whole entry): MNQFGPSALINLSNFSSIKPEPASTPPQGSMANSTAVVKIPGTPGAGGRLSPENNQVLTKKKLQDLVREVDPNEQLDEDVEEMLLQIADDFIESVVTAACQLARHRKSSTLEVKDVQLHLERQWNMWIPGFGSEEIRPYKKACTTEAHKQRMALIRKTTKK
Chain of Scaffold attachment factor B1 (Q15424 whole entry): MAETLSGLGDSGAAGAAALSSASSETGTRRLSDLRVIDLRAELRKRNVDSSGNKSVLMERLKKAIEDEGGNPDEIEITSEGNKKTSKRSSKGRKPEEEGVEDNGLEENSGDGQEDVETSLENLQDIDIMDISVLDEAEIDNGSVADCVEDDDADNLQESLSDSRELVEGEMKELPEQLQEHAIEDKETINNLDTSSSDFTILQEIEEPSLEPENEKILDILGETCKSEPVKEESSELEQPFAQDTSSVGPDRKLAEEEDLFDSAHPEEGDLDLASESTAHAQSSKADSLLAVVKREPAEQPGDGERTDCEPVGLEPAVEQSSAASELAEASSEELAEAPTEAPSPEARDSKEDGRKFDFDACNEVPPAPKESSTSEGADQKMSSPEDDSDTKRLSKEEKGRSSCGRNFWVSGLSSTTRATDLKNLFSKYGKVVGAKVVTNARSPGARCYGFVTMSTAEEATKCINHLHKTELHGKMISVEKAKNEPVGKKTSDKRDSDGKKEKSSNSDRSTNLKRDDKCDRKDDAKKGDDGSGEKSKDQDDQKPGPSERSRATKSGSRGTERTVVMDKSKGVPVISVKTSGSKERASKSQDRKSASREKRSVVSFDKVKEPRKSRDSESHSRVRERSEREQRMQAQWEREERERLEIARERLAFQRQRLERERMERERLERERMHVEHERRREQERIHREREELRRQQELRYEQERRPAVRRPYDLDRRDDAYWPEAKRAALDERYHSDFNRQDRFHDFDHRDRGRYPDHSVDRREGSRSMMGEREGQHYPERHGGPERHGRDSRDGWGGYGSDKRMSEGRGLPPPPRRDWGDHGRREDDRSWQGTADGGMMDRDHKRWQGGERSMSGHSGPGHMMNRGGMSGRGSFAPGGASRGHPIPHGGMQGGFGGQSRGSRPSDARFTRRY
Chain of DNA topoisomerase 2-beta (Q02880 whole entry): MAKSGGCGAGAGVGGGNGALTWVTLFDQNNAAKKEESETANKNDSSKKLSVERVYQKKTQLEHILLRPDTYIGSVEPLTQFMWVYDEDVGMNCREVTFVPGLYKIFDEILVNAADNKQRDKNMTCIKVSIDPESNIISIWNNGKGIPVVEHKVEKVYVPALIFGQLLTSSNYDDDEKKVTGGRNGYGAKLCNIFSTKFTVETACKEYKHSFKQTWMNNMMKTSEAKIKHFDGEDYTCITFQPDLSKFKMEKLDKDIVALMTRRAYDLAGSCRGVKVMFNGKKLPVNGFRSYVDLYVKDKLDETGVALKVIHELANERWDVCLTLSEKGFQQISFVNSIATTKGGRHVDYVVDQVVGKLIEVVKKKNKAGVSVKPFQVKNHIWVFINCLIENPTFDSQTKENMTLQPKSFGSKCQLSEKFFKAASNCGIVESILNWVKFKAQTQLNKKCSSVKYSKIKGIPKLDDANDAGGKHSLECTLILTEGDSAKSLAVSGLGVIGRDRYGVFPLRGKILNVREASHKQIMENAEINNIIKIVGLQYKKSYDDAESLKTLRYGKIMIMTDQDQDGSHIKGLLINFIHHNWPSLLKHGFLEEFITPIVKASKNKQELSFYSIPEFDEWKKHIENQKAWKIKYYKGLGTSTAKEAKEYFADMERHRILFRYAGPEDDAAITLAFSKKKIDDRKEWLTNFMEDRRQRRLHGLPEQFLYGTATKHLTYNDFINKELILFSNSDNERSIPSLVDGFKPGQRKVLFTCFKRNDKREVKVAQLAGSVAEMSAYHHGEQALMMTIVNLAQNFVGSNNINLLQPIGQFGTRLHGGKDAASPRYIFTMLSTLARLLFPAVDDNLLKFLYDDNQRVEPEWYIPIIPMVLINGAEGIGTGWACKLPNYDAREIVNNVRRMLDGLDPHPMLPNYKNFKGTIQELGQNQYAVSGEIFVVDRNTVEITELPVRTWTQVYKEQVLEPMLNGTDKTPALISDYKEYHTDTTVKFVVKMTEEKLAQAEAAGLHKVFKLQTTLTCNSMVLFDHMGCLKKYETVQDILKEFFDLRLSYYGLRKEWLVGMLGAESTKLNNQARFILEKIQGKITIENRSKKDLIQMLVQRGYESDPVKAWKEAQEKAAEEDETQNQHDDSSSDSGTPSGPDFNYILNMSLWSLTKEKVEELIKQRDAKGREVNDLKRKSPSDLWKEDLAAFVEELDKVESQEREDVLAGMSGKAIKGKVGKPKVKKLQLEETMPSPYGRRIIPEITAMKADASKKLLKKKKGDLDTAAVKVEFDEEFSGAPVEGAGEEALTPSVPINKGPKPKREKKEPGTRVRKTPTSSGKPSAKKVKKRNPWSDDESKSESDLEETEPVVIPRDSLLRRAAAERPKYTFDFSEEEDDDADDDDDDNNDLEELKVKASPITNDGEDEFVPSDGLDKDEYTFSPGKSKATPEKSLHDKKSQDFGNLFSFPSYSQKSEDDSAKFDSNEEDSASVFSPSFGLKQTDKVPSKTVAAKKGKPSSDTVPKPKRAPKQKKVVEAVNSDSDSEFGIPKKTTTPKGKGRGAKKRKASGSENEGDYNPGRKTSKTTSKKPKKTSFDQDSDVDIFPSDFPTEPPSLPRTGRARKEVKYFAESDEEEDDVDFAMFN

DNA topoisomerase 2-alpha, P11388
listed as a hit [1]: yes

Scaffold attachment factor B2, Q14151
listed as a hit [2]: yes

Transcription initiation factor TFIID subunit 5, Q15542
listed as a hit [3]: yes | listed as a hit [4]: yes
